Data published in PubChem BioAssay.
Calls of active or inactive are those of the source.

What was measured:
[1] = compound effects on lung adenocarcinoma cell viability – A549, calcein-AM fluorescence, 48 h, basal, profiling panel (AID 1162); settings: higher = more signal
[2] = compound effects on differentiated 3T3-L1 adipocyte viability – cell-based, 3T3-L1 adipocytes, calcein-AM fluorescence, 48 h, basal, profiling panel (AID 1163); settings: 3T3-L1 adipocytes viability, higher = more signal
[3] = compound effects on hepatocellular carcinoma cell viability – HepG2, calcein-AM fluorescence, 48 h, basal, profiling panel (AID 1164); settings: higher = more signal
[4] = compound effects on multiple myeloma cell viability – MM1S, calcein-AM fluorescence, 48 h, basal, profiling panel (AID 1165); settings: higher = more signal;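 note: viability of MM1S multiple myeloma cells under basal unstimulated conditions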
[5] = calcein-AM signal in unstimulated myeloma cells – cell-based, calcein-AM fluorescence, 48 h, PK04 Diversity Set, profiling panel (AID 1166); settings: RPMI8226 myeloma viability, higher = more signal;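 note: cells grown under basal conditions without added stimulus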
[6] = JC-1 mitochondrial signal, unstimulated HepG2 cells – cell-based, JC-1 fluorescence, 24 h, 100 nL compound, profiling panel (AID 1167); settings: HepG2 mitochondrial potential, higher = more signal
[7] = JC-1 mitochondrial signal, unstimulated adipocytes – cell-based, JC-1 fluorescence, 3T3-L1 adipocytes, 24 h, 100 nL compound, profiling panel (AID 1168); settings: JC-1 mitochondrial fluorescence, higher = more signal, called active from +8 up or from −8 down
[8] = JC-1 mitochondrial signal, unstimulated myeloma cells – cell-based, JC-1 fluorescence, RPMI8226, 24 h, 100 nL compound, profiling panel (AID 1169); settings: JC-1 mitochondrial potential fluorescence, higher = more signal
[9] = JC-1 mitochondrial signal, unstimulated MM1S myeloma – cell-based, JC-1 fluorescence, 24 h, 100 nL compound, profiling panel (AID 1170); settings: MM1S mitochondrial potential, higher = more signal
[10] = resazurin metabolic signal in A549 cells – cell-based, resazurin fluorescence, 24 h, PK04 Diversity Set, profiling panel (AID 1171); settings: A549 viability, higher = more signal, called active from +8 up or from −8 down
Note: test concentration not given here.

Row | SMILES | z-score [1] | z-score [2] | z-score [3] | z-score [4] | z-score [5] | z-score [6] | z-score [7] | z-score [8] | z-score [9] | z-score [10]
1 | COC(=O)C1=CC(CCCO)=CC(c2cccs2)N(Cc2cc3c(cc2Br)OCO3)C=C1C(=O)OC (stereo not given) | 0.236 | 0.425 | 0.897 | -1.26 | -0.188 | 0.725 | -0.253 (inactive) | -0.131 | 0.398 | -0.0673 (inactive)
2 | CCC(CC)C(O)C1C=CC2C(=O)N(c3ccccc3)C(=O)C2N1Nc1ccccc1F (stereo not given) | 0.21 | 0.561 | 1.09 | 1.38 | 0.523 | 0.387 | -0.147 (inactive) | -0.231 | -0.817 | 0.0513 (inactive)
3 | CCCCC(=C=CC[C@H](O)c1ccc(CO)o1)CCO | -0.231 | -0.652 | 0.115 | -0.562 | -0.0295 | -0.787 | -0.848 (inactive) | -0.0527 | -0.534 | -0.598 (inactive)
4 | C=CCNC(=O)[C@H]1[C@@H]2C(=O)O[C@@H](c3ccccc3)[C@@H](c3ccccc3)N2[C@@H](c2ccc(OCCO)cc2)[C@]12C(=O)Nc1ccccc12 | 0.375 | 1.35 | -0.503 | 0.287 | -0.62 | -1.21 | -0.00331 (inactive) | -0.522 | -0.377 | 1.02 (inactive)
5 | O=C(NCC(O)CO)[C@@]1(CCS(=O)(=O)c2ccccc2)N=C(c2ccc(OCCCO)cc2)O[C@H]1c1ccccc1 (stereo not given in full) | 0.433 | 0.719 | -0.4 | -1 | -2.47 | 0.956 | -0.874 (inactive) | -0.694 | -0.745 | -0.0521 (inactive)
6 | O=C1C[C@@](C(=O)O)(c2ccc([N+](=O)[O-])cc2)[C@@H](c2ccc(CO)cc2)N1C1CCCCC1 | 0.903 | -0.0886 | -0.28 | -1.43 | -2.67 | 0.969 | -1.22 (inactive) | -0.145 | -0.247 | 0.361 (inactive)
7 | CC(C)N1C(=O)c2ccccc2[C@](C)(C(=O)NCC(F)(F)F)[C@@H]1c1ccc(CO)cc1 | 0.508 | 1.33 | 1.01 | 0.0226 | 0.177 | 0.686 | -0.0819 (inactive) | 0.261 | 1.38 | 0.87 (inactive)
8 | CO[C@H]1O[C@H](CO)[C@@H](OC(=O)Nc2ccc3c(c2)OCO3)[C@H](OC(=O)Nc2ccccc2-c2ccccc2)[C@H]1OC(=O)Nc1ccccc1-c1ccccc1 | -3.97 | 0.548 | -3.71 | -3.34 | -2.72 | 0.0319 | 2.04 (inactive) | -0.819 | -1.76 | -3.84 (inactive)
9 | CN(C)C(=O)[C@]1(Cc2ccccc2)N=C(c2ccc(OCCCO)cc2)O[C@@H]1c1ccccc1CN=[N+]=[N-] | 0.233 | 0.412 | -0.0312 | -0.726 | -1.65 | 0.501 | 0.0148 (inactive) | -1.23 | -0.507 | 0.553 (inactive)
10 | O=C1O[C@@H](c2ccccc2)[C@@H](c2ccccc2)N2[C@@H](c3ccc(OCCO)cc3)[C@]3(C(=O)Nc4ccc(C#CCCO)cc43)[C@@H](C(=O)O)[C@H]12 | 1.35 | -0.997 | 0.831 | 0.942 | 0.926 | -0.498 | -0.382 (inactive) | 0.284 | -0.811 | -0.384 (inactive)
11 | CN(C)CCCC[C@@H]1NC(=O)[C@H]2C[C@@H](C(=O)O)[C@@H](c3ccc(O)cc3)N2C1=O | 0.151 | 1.73 | 0.326 | -1.24 | -0.817 | -0.0533 | 0.419 (inactive) | -0.693 | 0.38 | -0.569 (inactive)
12 | CCCCCCc1nc(Cc2cc(OC)c(OC)c(OC)c2)cc2c1[Si](C(C)C)(C(C)C)O[C@H]2c1ccccc1 | -0.106 | -0.267 | -0.492 | -1.09 | -3.49 | 1.03 | -0.462 (inactive) | -0.566 | -0.116 | 2.45 (inactive)
13 | COc1ccc(NN2C(C(O)c3ccc(I)cc3)C=CC3C(=O)N(C4CCCCC4)C(=O)C32)cc1 (stereo not given) | -0.302 | -0.971 | 0.181 | -1.06 | 0.295 | 0.126 | 0.0889 (inactive) | 0.0764 | -1.65 | 1.47 (inactive)
14 | [N-]=[N+]=Nc1ccccc1C[C@]1(C(=O)N2CCOCC2)N=C(c2ccc(OCCCO)cc2)O[C@H]1c1ccccc1N=[N+]=[N-] | 0.961 | 0.744 | -0.621 | -1.77 | -2.98 | 1.81 | -0.0199 (inactive) | -1.01 | -2.03 | -2.16 (inactive)
15 | COC(=O)[C@@]1(Cc2ccc(OC)cc2)[C@H]2c3cc(C(=O)N4CCCC4)n(Cc4c(CO)[nH]cc(C)c4=O)c3C[C@H]2CN1C(=O)c1ccccc1 | -0.37 | 0.454 | 0.375 | -0.206 | 0.501 | 2.94 | 0.926 (inactive) | 0.166 | -1.19 | 0.582 (inactive)
16 | CC(C)N1C(=O)c2ccccc2[C@@H](C(=O)NCC(F)(F)F)[C@@H]1c1ccc(CO)cc1 | 0.346 | -1.81 | 0.569 | 0.238 | 0.371 | -0.0214 | -0.516 (inactive) | -0.00189 | 0.0428 | -0.0442 (inactive)
